Assay outcomes (PubChem BioAssay)
In the library only some 5.4% were active in any assay of this set; here they are far more common.
Six1-Eya2 blk = blocks human Six1 binding to Eya2 | Q15475+O00167 | AlphaScreen GST-Six1/His-Eya2 binding, biochemical; hits give low values | activity change, % (concentration not given with the values) | 0.56% of 360,000 active | AID 651725; in the data active = activity change below about -65%; inconclusive = mostly about -30% to -63%
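GST-Six1 + His-Eya2 (5X stock: 250/500 nM); Tris pH 8.0, 300 mM NaCl, 0.05% BSA, 0.02% Tween 20; GSH donor/Ni acceptor beads; 1 h 37 °C dark; AlphaScreen readout.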
CtBP-E1A inh = blocks the CtBP interaction with E1A. AlphaScreen GST-E1A/His-CtBP binding, 1536-well; hits give low values. activity change, % (concentration not given with the values). 0.49% of 340,000 active; in the data active = activity change below about -65%; inconclusive = mostly about -30% to -63%
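Homogeneous bead-based format: GST-tagged E1A captured on glutathione donor beads, His-tagged CtBP on nickel acceptor beads; compounds precede bead addition by 2 h at 37 °C.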
VP16 counter = counter-screen for ROR gamma inhibitors: Gal4-VP16 reporter | Drosophila S2 Gal4-VP16 UAS-luciferase, luminescence, 20 h | Potency, µM (top dose mostly 53.6 µM), hits mostly inhibitors | 3.5% of 310,000 active;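 note: Gal4-VP16 expression switched on by copper sulfate through the metallothionein promoter; nearly all actives have a fitted effect of over 50% in size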
RORg inh = ROR gamma (mouse) transcription inhibition | Drosophila S2 Gal4-RORgamma UAS-luciferase reporter, 20 h | Potency, µM (doses to about 53.6 µM), usual class: inhibitors | 5.4% of 310,000 active | P51450; note: nearly all actives have a fitted effect of over 60% in size
Target sequence (P51450 whole entry, looked up, the tested form may be a part): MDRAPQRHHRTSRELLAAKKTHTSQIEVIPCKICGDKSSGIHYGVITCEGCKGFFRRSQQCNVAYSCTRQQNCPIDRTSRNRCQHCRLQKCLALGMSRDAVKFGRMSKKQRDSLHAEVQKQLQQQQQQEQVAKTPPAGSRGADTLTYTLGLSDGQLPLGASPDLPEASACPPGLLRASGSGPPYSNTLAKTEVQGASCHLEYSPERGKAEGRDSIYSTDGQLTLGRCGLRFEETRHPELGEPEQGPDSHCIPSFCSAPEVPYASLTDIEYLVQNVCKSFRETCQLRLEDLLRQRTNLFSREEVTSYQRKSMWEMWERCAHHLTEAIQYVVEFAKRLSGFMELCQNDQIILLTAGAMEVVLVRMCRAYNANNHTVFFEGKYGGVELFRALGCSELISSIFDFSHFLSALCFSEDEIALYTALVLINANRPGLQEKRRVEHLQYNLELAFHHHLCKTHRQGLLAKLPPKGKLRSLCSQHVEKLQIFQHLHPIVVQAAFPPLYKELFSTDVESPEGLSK
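Luciferase reporter read in Schneider cells carrying Gal4-RORγ (mouse) and UAS-Photinus luciferase; cells given compound 1 h before 700 uM copper sulfate induction, then incubated 20 h at ambient temperature.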
p53 reactivation = re-activators of mutant p53. H1299 p53-A138V BP100-luciferase reporter, luminescence, 24 h. Potency, µM (titrated, usually from 92.2 µM), hits mostly activators. 0.063% of 320,000 active. AID 504706; note: nearly all actives have a fitted effect of over 45% in size
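H1299 (p53-null), stable ts p53-A138V + BP100-Luc; 1000 cells/well, Opti-MEM/10% FBS; cpd 4 pt, 1:5; 24 h, 37 deg C, 5% CO2; detection reagent 10 min RT; luminescence.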
Each line names hits and unclear results; the compound was inactive in the other large screens. Unless noted, calls come from the whole dose curve; as a rule, active = well fitted curve in the direction sought with a large enough effect; inconclusive = small, poorly fitted or top-dose-only effect, or another doubt; inactive = no such curve, though single readings can be large; an effect the other way counts as inactive or inconclusive.

Clc1ccc(NCc2ccsc2)cc1	none (no result: Six1-Eya2 blk, CtBP-E1A inh)
CC1CCC(NC(=O)c2cc(Cl)nc3ccccc23)CC1 (configuration not stated)	none (no result: CtBP-E1A inh, VP16 counter, RORg inh)
CC1C(=O)N(Cc2cn(CCC3OCCO3)nn2)CCS(=O)(=O)N1Cc1ccc(-c2ccccc2)cc1 (configuration not stated)	none (no result: VP16 counter, RORg inh, p53 reactivation)
COc1ccc(NC(=O)CCCn2nc(C)c3c(C)n(-c4ccccc4)nc3c2=O)cc1	none
C/C(=N\NC(=O)c1cc2ccccc2cc1O)c1ccc2c(c1)OCO2	VP16 counter inconclusive, RORg inh 16µM
CCN(CC)c1ccc(C(=S)NCc2ccccc2)cc1	RORg inh inconclusive (no result: CtBP-E1A inh)
CCOc1ccc(-c2nnc(NC(=O)COc3ccccc3F)o2)cc1	none (no result: VP16 counter, RORg inh, p53 reactivation)
CC1CCC(C(C)C)C(OC(=O)Cn2c(-c3ccccc3)[n+](C)c3ccccc32)C1 (configuration not stated)	VP16 counter 6.3µM, RORg inh inconclusive
Cc1cccc(NC(=O)CN(c2ccc(F)cc2)S(C)(=O)=O)c1	VP16 counter 5µM, RORg inh 5.6µM (no result: CtBP-E1A inh)
CC=O	none (no result: Six1-Eya2 blk, CtBP-E1A inh, p53 reactivation)
CCCCCCCc1cc2ccccc2c(=O)o1	none (no result: Six1-Eya2 blk, CtBP-E1A inh, p53 reactivation)
COc1ccc(-n2nc(C(=O)c3cccs3)cc(-c3nc4ccccc4[nH]3)c2=N)cc1	VP16 counter 3.5µM, RORg inh 3.2µM
Cc1ccc(S(=O)(=O)NNC(=O)C(=O)NNc2ccccn2)cc1	Six1-Eya2 blk -88.2, CtBP-E1A inh -92.6, RORg inh 8.91µM
CCC1(C)Cc2nc3[nH]c(=S)n(-c4ccccc4C)c(=O)c3cc2CO1 (configuration not stated)	VP16 counter 10µM, RORg inh 6.3µM
COc1ccc(-n2ncc3c(N(C)C4CCCCC4)ncnc32)cc1	VP16 counter 8.9µM, RORg inh 0.25µM (no result: p53 reactivation)
CCCCNC(=S)NNC(=O)C12CC3CC(CC(C3)C1)C2	VP16 counter inconclusive, RORg inh 14µM
CC(C)c1nc2ccccn2c1NC1CCCCC1	VP16 counter inconclusive, RORg inh 5.01µM
CC(C)(C)C(=O)OCOP(=O)(OCOC(=O)C(C)(C)C)C(C)(Oc1ccc(O)cc1)P(=O)(OCOC(=O)C(C)(C)C)OCOC(=O)C(C)(C)C	none (no result: Six1-Eya2 blk, CtBP-E1A inh, p53 reactivation)
CCC1=NN(C(=O)COc2ccccc2C)C(O)(c2ccncc2)C1 (configuration not stated)	VP16 counter inconclusive, RORg inh 4µM
CC1CCCC(C)N1CCCNC(=O)c1ccc2nc(N3CCCCC3)sc2c1 (configuration not stated)	none
COc1ccc(NC(=S)N/C(=N/S(=O)(=O)c2ccc(C)cc2)c2ccccc2)cc1	none
O=C(NNC1=C(C(=O)C(F)(F)F)CCC1)c1cccnc1	VP16 counter 11µM, RORg inh 7.1µM
CCCN1CCc2c(sc3nc(SCC)n(-c4ccc(OC)cc4)c(=O)c23)C1	none
COc1ccc(C(C#N)=Cc2ccc(N(C)CCC#N)cc2)cc1	none (no result: VP16 counter, RORg inh, p53 reactivation)
CCOCCCNC(=O)c1cc2c(s1)-c1ccccc1SC2	none
CC(C)(C)c1ccc(-c2noc(CCC(=O)NCc3ccco3)n2)cc1	VP16 counter 3.98µM, RORg inh 0.316µM, p53 reactivation inconclusive
O=C(O)c1cc2c(ccc3ccccc32)oc1=O	none (no result: Six1-Eya2 blk, CtBP-E1A inh)
Cc1nc2c(-c3ccc(F)cc3)c(C)[nH]n2c(=O)c1Cl	VP16 counter 11µM, RORg inh 11µM (no result: p53 reactivation)
O=C(CN1C(=O)c2ccccc2S1(=O)=O)NCCSCc1c(F)cccc1Cl	none
CCN(CC)CCCNc1nc(-n2nc(C)cc2C)nc2sc3c(c12)CC(C)(C)OC3	VP16 counter inconclusive, RORg inh 13µM
Cc1ccsc1C(=O)N1CCC1(C)C(=O)NS(=O)(=O)c1ccc(C#N)cc1 (configuration not stated)	none (no result: VP16 counter, RORg inh, p53 reactivation)
CCS(=O)(=O)C1=NN2C(=N)/C(=C\c3ccc(SCc4ccco4)o3)C(=O)N=C2S1	Six1-Eya2 blk inconclusive
CCCCc1ccc(NC(=S)NCc2ccccc2OC)cc1	RORg inh 2µM
c1ccc(OCCOc2ccccc2-c2nnco2)cc1	none
CC[C@H](C)[C@H](NC(=O)[C@H](Cc1ccc(O)cc1)NC(=O)[C@@H]1CCCN1C(=O)[C@H](CCCN=C(N)N)NC(=O)[C@H](CCCN=C(N)N)NC(=O)[C@@H]1CCCN1C(=O)[C@H](CCCCN)NC(=O)[C@H](CC(N)=O)NC(=O)[C@H](CCC(N)=O)NC(=O)[C@H](Cc1ccc(O)cc1)NC(=O)[C@H](CC(C)C)NC(=O)[C@@H]1CCC(=O)N1)C(=O)N[C@@H](CC(C)C)C(=O)O	none (no result: Six1-Eya2 blk, CtBP-E1A inh, p53 reactivation)
